“And” between values parts separate entries of the source, which are not always exact repeats. Equal entries are not always repeated. Where a structure was tested more than once in an assay, its records may differ in their call. The source made the active and inactive calls. The calls were made as follows: active = hit-call score of the fitted dose curve at least 0.9, where 1 is the maximum; inactive = score below 0.9.
Experiments:
[1] = BSK_3C_TissueFactor: BioMAP Diversity Plus: 3C Assay for Tissue Factor Biomarker Activity (AID 2282997); conditions: BioMAP 3C HUVEC, tissue factor biomarker readout; actives raise or lower the signal
Procedure, shortened: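 HUVEC, 3C system, 24 h post-dose; Tissue Factor by ELISA; bidirectional fit vs DMSO baseline.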

[2] = read-out: Intercellular Adhesion Molecule 1 (ICAM1), ICAM1 (gene 3383); test: BSK_3C_ICAM1: BioMAP Diversity Plus: 3C Assay for Intercellular Adhesion Molecule 1 (ICAM1) Biomarker Activity (AID 2283003); conditions: primary human endothelial cells (HUVEC); actives raise or lower the signal
Procedure, shortened: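 ELISA readout of ICAM1 in human umbilical vein endothelial cells in the 3C system, taken 24 h post-dose. Gain or loss of signal versus DMSO was fitted in both directions, with SRB total-protein staining run in parallel.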

[3] = read-out: Human Leukocyte Antigen - DR isotype (HLADR), HLA-DRA (gene 3122); test: BSK_3C_HLADR: BioMAP Diversity Plus: 3C Assay for Human Leukocyte Antigen - DR isotype (HLADR) Biomarker Activity (AID 2283019); conditions: primary human endothelial cells (HUVEC); actives raise or lower the signal
Procedure, shortened: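 HUVEC, 3C stimulation, 24 h post-dose; HLA-DR by ELISA; bidirectional curve fit vs DMSO baseline; gain or loss of signal scored.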

[4] = read-out: Matrix Metallopeptidase 1 (MMP1), MMP1 (gene 4312); test: BSK_BE3C_MMP1: BioMAP Diversity Plus: BE3C Assay for Matrix Metallopeptidase 1 (MMP1) Biomarker Activity (AID 2283024); conditions: primary human bronchial epithelial cells; actives raise or lower the signal
Procedure, shortened: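 ELISA measurement of MMP-1 after 24 h compound exposure of primary human bronchial epithelial cells. Changes in either direction fitted relative to DMSO; parallel SRB staining checked overt cytotoxicity.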

[5] = read-out: Pselectin, SELP (gene 6403); test: BSK_4H_Pselectin: BioMAP Diversity Plus: 4H Assay for Pselectin Biomarker Activity (AID 2283026); conditions: primary human endothelial cells (HUVEC); actives raise or lower the signal
Procedure, shortened: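 ELISA of surface P-selectin on HUVEC, 24 h after dosing, with parallel SRB staining (0.1% after 10% TCA fixation, 560 nm) for overt cytotoxicity. Activity fitted in both directions relative to DMSO.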

[6] = read-out: Human Leukocyte Antigen - DR isotype (HLADR), HLA-DRA (gene 3122); test: BSK_BE3C_HLADR: BioMAP Diversity Plus: BE3C Assay for Human Leukocyte Antigen - DR isotype (HLADR) Biomarker Activity (AID 2283032); conditions: primary human bronchial epithelial cells; actives raise or lower the signal
Procedure, shortened: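 Cell-surface HLA-DR ELISA readout at 24 h after dosing in the BE3C primary human lung bronchial epithelial system; gain or loss of signal against DMSO, with parallel sulforhodamine B staining of total protein for overt cytotoxicity.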

[7] = read-out: Vascular cell adhesion molecule 1 (VCAM1), VCAM1 (gene 7412); test: BSK_4H_VCAM1: BioMAP Diversity Plus: 4H Assay for Vascular cell adhesion molecule 1 (VCAM1) Biomarker Activity (AID 2283033); conditions: primary human endothelial cells (HUVEC); actives raise or lower the signal
Procedure, shortened: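 VCAM-1 ELISA read 24 h after chemical dosing of HUVEC in the BioMAP 4H system, with gain or loss of signal fitted relative to DMSO. Parallel SRB staining (560 nm) checked overt cytotoxicity.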

[8] = read-out: Interferon-gamma inducible Protein 10 (IP10), CXCL10 (gene 3627); test: BSK_BE3C_IP10: BioMAP Diversity Plus: BE3C Assay for Interferon-gamma inducible Protein 10 (IP10) Biomarker Activity (AID 2283034); conditions: primary human bronchial epithelial cells; actives raise or lower the signal
Procedure, shortened: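 IP-10 quantified by ELISA in human primary bronchial epithelial cell cultures at 24 hours post-dosing. Gain or loss of signal fitted relative to DMSO; parallel SRB staining assessed overt cytotoxicity.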

[9] = read-out: urokinase plasminogen activator (uPA), PLAU (gene 5328); test: BSK_BE3C_uPA: BioMAP Diversity Plus: BE3C Assay for urokinase plasminogen activator (uPA) Biomarker Activity (AID 2283038); conditions: primary human bronchial epithelial cells; actives raise or lower the signal;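 also: uPA protein level quantified by ELISA in cell cultures; uPA read one day after compound addition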
Procedure, shortened: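 ELISA read-out of uPA in human lung primary bronchial epithelial cultures, 24 h post-dosing. Gain or loss of signal fitted bidirectionally relative to DMSO baseline; cytotoxicity checked in parallel cultures via SRB total protein stain.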

[10] = read-out: Interleukin-6 (IL6), IL6 (gene 3569); test: BSK_CASM3C_IL6: BioMAP Diversity Plus: CASM3C Assay for Interleukin-6 (IL6) Biomarker Activity for (AID 2283040); conditions: primary human coronary artery smooth muscle cells; actives raise or lower the signal
[11] = read-out: Macrophage colony-stimulating factor (MCSF), CSF1 (gene 1435); test: BSK_CASM3C_MCSF: BioMAP Diversity Plus: CASM3C Assay for Macrophage colony-stimulating factor (MCSF) Biomarker Activity (AID 2283044); conditions: primary human coronary artery smooth muscle cells; actives raise or lower the signal;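 also: M-CSF protein amount quantified by ELISA after 24 h exposure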
[12] = read-out: Low-density lipoprotein receptor (LDLR), LDLR (gene 3949); test: BSK_CASM3C_LDLR: BioMAP Diversity Plus: CASM3C Assay for Low-density lipoprotein receptor (LDLR) Biomarker Activity (AID 2283045); conditions: primary human coronary artery smooth muscle cells; actives raise or lower the signal;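 also: LDLR protein level on the cell surface quantified by ELISA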
[13] = read-out: Tissue Factor, F3 (gene 2152); test: BSK_LPS_TissueFactor: BioMAP Diversity Plus: LPS Assay for Tissue Factor Biomarker Activity (AID 2283084); conditions: primary human HUVEC with PBMC; actives raise or lower the signal
Procedure, shortened: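 HUVEC/PBMC co-culture, LPS-activated; CD142 ELISA read 24 h post-dose; bidirectional curve fit vs DMSO negative control.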

[14] = ATG_CRE_CIS: Attagene CIS-FACTORIAL HepG2 Assay for human cAMP Responsive Element (CRE) binding protein 3 (AID 2282926); conditions: HepG2 CRE cis-reporter, Attagene multiplexed mRNA; actives raise or lower the signal
Procedure, shortened: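 Readout: fluorescently labelled reporter transcripts resolved by capillary electrophoresis after RT-PCR, taken 24 h post-dosing in transfected HepG2. Endogenous transcription factor activity drives each cis-element reporter; gain or loss of signal fitted relative to DMSO control.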

[15] = ATG_DR4_LXR_CIS: Attagene CIS-FACTORIAL HepG2 Assay for human Liver X Receptor (LXR), DR4 submotif (AID 2282929); conditions: HepG2 Attagene DR4 cis-reporter, mRNA transcription; actives raise or lower the signal
Procedure, shortened: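 Endogenous factor activity at a DR4 cis-element is read as reporter mRNA in transiently transfected HepG2 cells. Exposure lasts 24 h; transcripts are amplified, fluorescently labelled and sized by capillary electrophoresis, with DMSO as baseline.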

[16] = ATG_AP_1_CIS: Attagene CIS-FACTORIAL HepG2 Assay for human Activator Protein 1 (AP-1) (AID 2282931); conditions: HepG2 Attagene cis-factorial AP-1 reporter mRNA; actives raise or lower the signal
Procedure, shortened: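 Fluorescence of labelled PCR fragments separated by capillary electrophoresis gives reporter mRNA levels. HepG2 with transfected cis-regulated reporter units, 24 h exposure; DMSO serves as baseline for bidirectional curve fits.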

[17] = biological target: Hepatocyte nuclear factor 3-beta (Homo sapiens) (UniProt Q9Y261); test: ATG_FoxA2_CIS: Attagene CIS-FACTORIAL HepG2 Assay for human Forkhead box A2 (FOXA2) (AID 2282942); conditions: HepG2 cis-reporter transcription factor activity, 24 h; actives raise or lower the signal
Procedure, shortened: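 Cells: HepG2, transient multiplex reporter transfection. Exposure 24 h. Detection: reporter-specific RT-PCR, fluorescent labelling, restriction digest, capillary electrophoresis. Analysis: bidirectional curve fit, DMSO as negative control.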

[18] = biological target: Hypoxia-inducible factor 1-alpha (Homo sapiens) (UniProt Q16665); test: ATG_HIF1a_CIS: Attagene CIS-FACTORIAL HepG2 Assay for human Hypoxia Inducible Factor 1 (HIF1A) (AID 2282951); conditions: HepG2 Attagene cis-factorial HIF1a reporter transcription; actives raise or lower the signal
Procedure, shortened: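 HepG2, transient cis-reporter library, 24 h dosing. RNA → RT (oligo dT) → PCR → 6-FAM primer extension → HpaI → CE. Bidirectional curve fit vs DMSO.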

[19] = ATG_NFI_CIS: Attagene CIS-FACTORIAL HepG2 Assay for human Nuclear Factor I (NFI) (AID 2282989); conditions: HepG2 cis-regulatory reporter, NFI response element transcription; actives raise or lower the signal
Procedure, shortened: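 After transient transfection of HepG2 with cis-promoter reporter constructs and 24 h dosing, RNA is reverse-transcribed, amplified, 6-FAM end-labelled and HpaI-digested before capillary analysis. Bidirectional curve fitting against DMSO.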

[20] = ATG_NRF2_ARE_CIS: Attagene CIS-FACTORIAL HepG2 Assay for human Nuclear Factor Erythroid 2 Related Factor 2 (NFR2) response to Antioxidant Response Elements (ARE) (AID 2282992); conditions: HepG2 Attagene ARE/NRF2 reporter, transcription factor activity; actives raise or lower the signal
Procedure, shortened: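 Endogenous transcription factor activity read out as reporter transcript levels (RT-PCR plus capillary electrophoresis, fluorescence) in transiently transfected HepG2 cells. Measured at 24 h after dosing; gain or loss of signal fitted versus DMSO.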

Measured: AC50

Sequence of Hepatocyte nuclear factor 3-beta (Homo sapiens) (Q9Y261 whole entry, looked up): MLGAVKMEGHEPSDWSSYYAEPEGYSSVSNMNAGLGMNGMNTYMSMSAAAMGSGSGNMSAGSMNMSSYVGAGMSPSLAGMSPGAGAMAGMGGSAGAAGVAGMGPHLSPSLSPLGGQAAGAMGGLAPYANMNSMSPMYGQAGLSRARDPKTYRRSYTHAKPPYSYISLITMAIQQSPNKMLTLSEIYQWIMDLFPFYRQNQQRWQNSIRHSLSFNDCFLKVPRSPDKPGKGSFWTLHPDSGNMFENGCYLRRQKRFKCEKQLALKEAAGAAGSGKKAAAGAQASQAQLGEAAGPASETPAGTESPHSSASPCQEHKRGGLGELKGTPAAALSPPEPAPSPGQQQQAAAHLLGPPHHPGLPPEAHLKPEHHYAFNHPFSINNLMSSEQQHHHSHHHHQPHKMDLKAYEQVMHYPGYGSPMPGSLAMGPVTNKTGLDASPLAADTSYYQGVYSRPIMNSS
Sequence of Hypoxia-inducible factor 1-alpha (Homo sapiens) (Q16665 whole entry, looked up): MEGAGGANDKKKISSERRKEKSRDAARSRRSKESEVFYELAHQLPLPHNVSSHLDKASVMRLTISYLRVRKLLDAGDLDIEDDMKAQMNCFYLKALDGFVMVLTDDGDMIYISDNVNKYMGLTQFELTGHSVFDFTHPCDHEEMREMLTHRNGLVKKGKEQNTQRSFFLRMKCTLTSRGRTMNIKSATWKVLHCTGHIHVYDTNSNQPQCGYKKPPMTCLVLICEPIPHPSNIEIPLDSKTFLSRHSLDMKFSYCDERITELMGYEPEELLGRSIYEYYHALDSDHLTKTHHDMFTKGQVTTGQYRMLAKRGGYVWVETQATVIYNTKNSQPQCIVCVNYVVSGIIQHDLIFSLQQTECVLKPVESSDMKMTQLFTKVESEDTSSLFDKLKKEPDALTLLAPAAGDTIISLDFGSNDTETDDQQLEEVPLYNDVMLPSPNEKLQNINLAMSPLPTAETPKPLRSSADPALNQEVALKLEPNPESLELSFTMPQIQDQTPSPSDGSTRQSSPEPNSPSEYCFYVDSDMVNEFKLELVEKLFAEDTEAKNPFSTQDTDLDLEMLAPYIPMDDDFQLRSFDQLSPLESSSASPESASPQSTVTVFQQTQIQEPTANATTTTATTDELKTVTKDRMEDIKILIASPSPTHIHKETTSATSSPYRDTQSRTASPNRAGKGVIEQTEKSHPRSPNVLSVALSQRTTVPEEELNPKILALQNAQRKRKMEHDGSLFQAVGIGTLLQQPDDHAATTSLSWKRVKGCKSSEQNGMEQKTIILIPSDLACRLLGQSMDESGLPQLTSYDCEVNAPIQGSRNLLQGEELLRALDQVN

Cc1c(C(N)=O)cc([N+](=O)[O-])cc1[N+](=O)[O-]
active: [6] 27.8 µM | [8] 32.6 µM
inactive: [1] | [2] | [3] | [4] | [5] | [6] | [7] | [8] | [9] | [10] | [11] | [12] | [13]

CCCCCCOC(=O)CCCCCCCC(=O)OCCCCCC
inactive: [14] | [15] | [16] | [17] | [18] | [19] | [20]

COc1ccccc1OCC(O)CO (stereo unspecified)
inactive: [14] | [15] | [16] | [17] | [19] | [20]

COc1ccc(C(=O)c2ccccc2O)c(O)c1
inactive: [2] | [3] | [4] | [5] | [6] | [8] | [9] | [10] | [11] | [12] | [13]
active: [1] 20 µM and 17.9 µM | [3] 20 µM | [5] 20 µM | [7] 11.5 µM and 14.2 µM

C1CN(CCOCCN2CCOCC2)CCO1
not listed: [14] | [15] | [16] | [17] | [18] | [19] | [20]
inactive: all other assays above

Oc1ccc(Oc2ccccc2)cc1
inactive: [14] | [16] | [17] | [18] | [19] | [20]

CCC[Si](OC(C)=O)(OC(C)=O)OC(C)=O
not listed: [14] | [15] | [16] | [17] | [18] | [19] | [20]
inactive: all other assays above

CC(C)C1OCCN1CCOC(=O)NCCCCCCNC(=O)OCCN1CCOC1C(C)C (stereo unspecified)
not listed: [14] | [15] | [16] | [17] | [18] | [19] | [20]
inactive: all other assays above

COc1ccccc1Oc1c(NS(=O)(=O)c2ccc(C(C)(C)C)cc2)nc(-c2ncccn2)nc1OCCO
inactive: [1] | [2] | [3] | [4] | [5] | [6] | [7] | [8] | [9] | [10] | [12] | [13]
active: [4] 20 µM | [11] 4.05 µM and 5.31 µM

CCO[Si](OCC)(OCC)c1ccccc1
inactive: [14] | [15] | [16] | [17] | [18] | [19] | [20]

CC(C)(C)NC(=O)[C@@H]1CN(Cc2cccnc2)CCN1C[C@@H](O)C[C@@H](Cc1ccccc1)C(=O)N[C@H]1c2ccccc2C[C@H]1O
inactive: [14] | [15] | [16] | [18] | [19] | [20]

O=C(O)Cc1c[nH]c2ccccc12
inactive: [14] | [15] | [16] | [17] | [18] | [19]
active: [20] 74.1 µM

CC[N+](CC)(CC(=O)Nc1c(C)cccc1C)Cc1ccccc1 (tested in a mixture with another compound)
active: [11] 5.41 µM | [12] 0.591 µM
inactive: [14] | [15] | [16] | [17] | [18] | [19] | [20] | [1] | [2] | [3] | [4] | [5] | [6] | [7] | [8] | [9] | [10] | [11] | [12] | [13]

C=C(C)C(=O)OCC1CCCO1 (stereo unspecified)
inactive: [14] | [15] | [16] | [17] | [18] | [19] | [20]

Reference: PubChem BioAssay (EPA / NIEHS)
